# Sampled rows, rich in hits. Any-hit rate of the full collection: about 1%.
# Bfl-1 A1 inh – inhibitors of the anti-apoptotic protein A1, read as caspase activation | caspase activation, % (concentration not given with the values) | actives 0.066% (n = 330,000) | MEF A1-2A-BIM cells, Caspase-Glo 3/7 luminescence, 3 h; percent of clofoctol response, vehicle zero;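 active = over half of replicate activation scores above 10%, or exactly half above 10 with the replicate mean above 10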
# NPR2 activator – GC-B (human) receptor activation. activation, % at 10 µM. HEK293-GC-B cells, CNP EC30, cGMP TR-FRET; 0% at EC30 CNP, 100% saturating CNP. actives 0.11% (n = 370,000). AID 1920062. P20594;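 active = activation at 10 µM reaching about 35% in either raw or pattern-adjusted values, limit read from the data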
# HSV augment – increases HSV replication in cells; HSV replication augmentation in cells, fold increase; maximum fold increase; actives 0.005% (n = 220,000); in the data active = maximum fold increase above about 1.5; tested in PC3 cells
# H9c2 TAG inh – triacylglycerol accumulation inhibition | actives 0.66% (n = 230,000) | H9c2 cells, Nile Red lipid (TAG) fluorescence; cells loaded with 200 µM oleic acid | inhibition, % at 12.5 µM | AID 651582;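 active = pattern-corrected inhibition of lipid staining of at least 50% with the nuclear-stain viability signal not falling by more than 50%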;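 also: 0% = DMSO wells and 100% = triacsin C control wells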
# Efflux pump inh – inhibitors of Candida antifungal efflux pumps expressed in yeast. S. cerevisiae Candida pump triplex, Nile Red efflux. AID 485275. actives 0.44% (n = 330,000). inhibition, % at 10 µM;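 active = plate passing quality check with inhibition over a set limit, or well fluorescence over plate mean plus 4 SD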;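 also: Nile Red retained in pooled yeast measured as flow cytometry median fluorescence; 0% = buffer negative control and 100% = Enniatin B positive control; higher means more Nile Red kept so more efflux inhibition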
# NPR1 activator – GC-A (human) enzyme activation; activation, % at 10 µM; actives 0.14% (n = 370,000); HEK293 GC-A cells, cGMP TR-FRET, EC30 ANP; 0% at EC30 ANP, 100% saturating ANP; AID 1671463; P16066; in the data active = activation above about 40%
# H9c2 TAG conf – triacylglycerol accumulation inhibition, confirmation; shares compounds with H9c2 TAG inh; H9c2 lipid accumulation, Nile Red fluorescence; cells loaded with 200 µM oleic acid; inhibition, % at 12.5 µM; actives 71% (n = 990);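 active = mean inhibition across replicates of 40% or more; inactive = mean inhibition below 40%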;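 also: plate controls were DMSO only wells for no effect and Triacsin C treated wells for full effect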
# * hit, by the source's call; i = inactive; . = no result given.
SMILES,Bfl-1 A1 inh,NPR2 activator,HSV augment,H9c2 TAG inh,Efflux pump inh,NPR1 activator,H9c2 TAG conf
N=C1N(C(=O)OCc2ccccc2)/C(=C\C2=CCCCC2)C(Cc2ccccc2)N1Cc1ccccc1 (centres undefined),.,6.2,.,.,.,-6.1,.
Cc1ccc2c(=O)n3c(nc2c1)C(Cc1ccc(O)cc1)NC(=O)c1cc2ccccc2cc1-3 (centres undefined),.,-1.8,.,52.6*,.,-5.2,67.2*
CC(C)Cc1nc(C(N)=O)c2[nH]c(=O)n(-c3ccc(F)cc3)c2n1,0.5,-1.2,.,-11.9,0.5,-1.1,.
O=C(C[C@H]1C[C@H](C(=O)N2CCOCC2)[C@@]2(CCC3CCCC3)c3[nH]c4ccc(Cl)cc4c3CCN2C1=O)NCC12CC3CC(CC(C3)C1)C2,.,-0.3,.,69.1*,0.4,-0.7,63.2*
C=CCNCc1ccc(OC)cc1OC,.,0.2,.,.,.,-1.0,.
CN(C)CCNC(=O)c1cccc2ccc(-c3ccc(-c4ccccc4)cc3)nc12,.,-10.7,.,60.4*,.,-5.8,65.6*
COc1ccc(NC(=O)Cn2c(-c3ccccc3)cn(-c3ccc(C)cc3)c2=O)cc1,0.1,4.1,i,56.5*,0.2,5.9,27.3
O=C(Cc1ccccc1)Nc1nc(-c2cccs2)cs1,-1.2,1.8,i,62.3*,0.0,12.3,32.5
O=C(C1CCCN1S(=O)(=O)c1ccccc1[N+](=O)[O-])N1CCN(c2ccccc2)CC1 (centres undefined),.,-1.1,.,.,.,2.5,.
CC(C)c1cccc(C(C)C)c1OC(=O)[C@H]1OC(c2ccc(Br)cc2)=C[C@@H]1c1ccc(Br)cc1,-0.7,3.1,.,59.0*,0.8*,-0.8,22.7
CCOc1ccc(CCNC(=O)CN(C)S(=O)(=O)c2cccc3nsnc23)cc1OCC,-0.3,-8.0,i,50.6*,-0.1,2.2,43.7*
O=C(Nc1ccc2oc(-c3cccnc3)nc2c1)c1ccc(Br)o1,0.8,7.6,i,4.5,-0.1,1.8,.
CCc1cc2c3c(c1)C1(C(=O)N3C(C)(C)C=C2C)C(C#N)=C(N)Oc2[nH]c(=O)[nH]c(=O)c21 (centres undefined),0.2,5.3,i,50.9*,-0.1,-3.7,48.8*
COC(=O)[C@@]1(Cc2ccc(F)cc2)[C@H]2c3cc(C(=O)N4CCCC4)n(CCCNc4ncc(C(F)(F)F)cc4Cl)c3C[C@H]2CN1C(=O)c1ccccc1,-0.4,.,.,77.8*,0.3,.,98.4*
NC(Cc1ccc(F)cc1)c1csc(Nc2ccc(C(F)(F)F)cn2)n1 (centres undefined),.,2.5,.,90.3*,.,-6.0,74.2*
CCCCCOc1ccc(NC(=O)CSc2cccc3cccnc23)cc1,0.4,0.9,i,57.5*,0.0,5.0,55.6*
O=C(Nc1cccc2ncccc12)c1ccc(Cl)cc1,0.1,-6.1,.,70.6*,0.1,2.9,74.6*
Cc1ccc(NC(=O)c2cc([N+](=O)[O-])ccc2NCc2cccnc2)cc1Cl,0.7,-6.3,i,67.8*,0.1,2.8,40.5*
O=C(Nc1ccccc1C(F)(F)F)OC1CCC12CCC(c1ccccc1)CC2 (centres undefined),.,-12.2,.,.,.,-4.5,.
CC1(c2nnnn2Cc2ccccc2)CN(S(C)(=O)=O)CC(=O)N1Cc1cccs1 (centres undefined),.,-0.1,.,.,.,-0.9,.
CC(C)n1c(N2CCN(C(=O)c3cccs3)CC2)nc2ccccc21,0.3,1.4,i,4.1,0.3,-6.0,.
Cc1cccc(C(=O)N(NC(=O)Oc2ccccc2)C(C)(C)C)c1,0.0,-2.6,i,.,0.0,-6.5,.
CCN(CC)CCCNc1nc2cc(OC)c(OC)cc2c2nc(-c3ccccc3)nn12,-0.4,-0.5,i,60.6*,-0.2,-7.2,36.0
Cc1ccc(-n2c(SCC(=O)Nc3cccc4ccccc34)nnc2-c2cccs2)cc1,.,0.5,.,.,.,-1.8,.
CC(=O)Oc1ccc(S(=O)(=O)c2ccc(OC(C)=O)cc2)cc1,-0.2,-0.5,i,65.1*,0.0,3.4,1.5
CN(Cc1ccccc1)C(=O)c1ccc(Nc2nc(C(N)Cc3ccccc3)cs2)nc1 (centres undefined),.,-4.7,.,52.4*,.,-2.0,48.9*
